Inconclusive results are not listed. Entries that show only a call come without a potency. Activity calls are given as the source filed them. Calls follow the shape of the full dose curve; tested in HEK293 reporter line.
Assay: qHTS for Inhibitors of the Functional Ribonucleoprotein Complex (vRNP) of Lymphocytic Choriomeningitis Arenaviruses (LCMV): Viability assay - alamar blue signal for LCMV Primary Screen (AID 1347085); also: nearly all actives have a fitted effect of over 80% in size
Conditions: alamar blue viability counter-screen, LCMV vRNP screen cells; series mostly up to 57.5 µM

Row | Compound | Potency
1 | CN=C(NC#N)NCCSCc1nc[nH]c1C | inactive
2 | CCOC(=O)[C@H](CCc1ccccc1)N[C@@H](C)C(=O)N1CCC[C@H]1C(=O)O | inactive
3 | O=C1O[C@H](CO)[C@@H](O)[C@H](O)[C@H]1O | inactive
4 | Nc1ncnc2c1ncn2[C@@H]1O[C@H](CO)[C@@H](O)[C@H]1O | inactive
5 | CNCC(O)c1ccc(O)c(O)c1 (configuration not stated) | inactive
6 | COc1ccc(CCN(C)CCCN2CCc3cc(OC)c(OC)cc3CC2=O)cc1OC | inactive
7 | CC12CCC(CC1)C(C)(C)O2 | inactive
8 | Nc1ccn([C@@H]2O[C@H](CO)[C@@H](O)C2O)c(=O)n1 (some centres not stated) | inactive
9 | NS(=O)(=O)c1cc(-c2nn[nH]n2)c(NCc2cccs2)cc1Cl | inactive
10 | COc1cnc(NS(=O)(=O)c2ccc(N)cc2)nc1 | inactive
11 | Nc1ccc(C(=O)Oc2ccccc2)c(O)c1 | inactive
12 | Cc1cc(=O)[nH]c(=S)[nH]1 | inactive
13 | S=P(N1CC1)(N1CC1)N1CC1 | inactive
14 | NC(=O)c1cccnc1 | inactive
15 | CCc1oc2ccccc2c1C(=O)c1cc(I)c(O)c(I)c1 | inactive
16 | C[C@H]1O[C@@H](n2cc(F)c(=O)[nH]c2=O)[C@H](O)[C@@H]1O | inactive
17 | CN(C)CCOC(=O)C(c1ccccc1)C1(O)CCCC1 (configuration not stated) | inactive
18 | COc1cc(O)cc(O)c1 | inactive
19 | CCCOc1ccc2c(c1)CC[C@@H]1[C@@H]2CC[C@]2(C)C(OC)CC[C@@H]12 (some centres not stated) | inactive
20 | O=C1C(O)=C(O)C(=O)C(O)=C1O | inactive
21 | CC(=O)Nc1ccc(CC(=O)O)cc1 | inactive
22 | CCn1cc(C(=O)O)c(=O)c2cc(F)c(N3CCNC(C)C3)c(F)c21 (configuration not stated) | inactive
